Experimental data published in PubChem BioAssay.
Several values for one entry are separate records, joined by “and”; a condition that tells them apart may be missing. Equal entries are not always repeated. Activity calls are given as the source filed them.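 The calls were made as follows, unless noted: active = compounds whose cell count with miR-34 switched on is under 0.7 times the count with it off; inactive = the rest.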

What was measured:
[1] = sensitizers of A549 cells to miR-34 induction, primary screen, imaging, A549 dox-inducible miR-34, nuclei and caspase counts (AID 1347080); settings: A549 miR-34 inducible, Hoechst nuclei count, 48 h
[2] = phospholipid biosynthesis inhibitors in animal cells, primary screen, cell-based, LOPAC library, screen 4 (AID 1347384; call rule not given here); settings: phospholipid biosynthesis inhibition screen, at 10 µM
[3] = viability rescue of complex I mutant cybrids, primary screen, cell-based, galactose medium, ATP luminescence (AID 1645843;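 active = z-score of at least 1.8 in each of two replicates, scored against plate mean and spread of sample wells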;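 also: positive z means more ATP and so rescue of galactose-driven cybrid death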); settings: complex I mutant cybrid cells, 72 h, stronger effect = higher value
[4] = survival rescue of mitochondrial mutant cells in low glucose, primary screen, MELAS cybrids, Rieske KO mouse fibroblasts, CellTiter-Glo (AID 1508586;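 active = mean z-score across replicates of 1.96 or higher in either the MELAS or the Rieske mutant cell line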;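 also: z relative to plate mean and SD of compound and empty wells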)
[5] = target: NAD(+) hydrolase SARM1 (Homo sapiens) (UniProt Q6SZW1); test: SARM1 TIR NADase inhibitors, cell lysate, NAD-Glo luminescence (AID 1508614;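 active = compound whose remaining NAD level is above about 45 nM, limit read from the data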;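 also: higher remaining NAD means stronger inhibition of SARM1 NADase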); settings: SAM-TIR HEK293T lysate NADase, at 1 µM, stronger effect = higher value
Sequence of NAD(+) hydrolase SARM1 (Homo sapiens) (Q6SZW1 whole entry, looked up, the tested form may be a part): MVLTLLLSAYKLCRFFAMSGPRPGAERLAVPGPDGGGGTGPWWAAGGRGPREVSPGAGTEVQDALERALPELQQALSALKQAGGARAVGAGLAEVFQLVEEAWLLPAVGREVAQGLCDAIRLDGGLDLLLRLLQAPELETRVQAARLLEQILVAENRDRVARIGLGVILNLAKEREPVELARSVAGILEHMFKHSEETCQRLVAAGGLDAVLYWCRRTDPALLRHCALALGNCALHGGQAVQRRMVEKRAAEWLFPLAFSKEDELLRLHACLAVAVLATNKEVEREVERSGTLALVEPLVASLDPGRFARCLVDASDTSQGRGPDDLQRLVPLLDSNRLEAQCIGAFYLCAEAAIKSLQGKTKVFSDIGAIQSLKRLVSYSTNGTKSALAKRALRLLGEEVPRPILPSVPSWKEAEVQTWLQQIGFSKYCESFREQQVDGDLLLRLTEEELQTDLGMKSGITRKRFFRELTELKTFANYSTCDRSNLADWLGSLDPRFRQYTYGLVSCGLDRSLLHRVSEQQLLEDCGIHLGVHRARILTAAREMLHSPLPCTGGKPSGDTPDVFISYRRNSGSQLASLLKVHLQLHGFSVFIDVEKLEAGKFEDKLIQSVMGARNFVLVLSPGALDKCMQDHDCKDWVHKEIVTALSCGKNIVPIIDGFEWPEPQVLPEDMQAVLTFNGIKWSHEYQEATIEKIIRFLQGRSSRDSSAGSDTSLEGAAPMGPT

[6] = target: Mitogen-activated protein kinase 7 (Homo sapiens) (UniProt Q13164); test: ERK5 transactivation activators in reporter cells, primary screen, cell-based, HTS (AID 1508626;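 active = luciferase signal above three times the same-plate solvent-only control wells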;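 also: luciferase driven by Gal4-ERK5 fusion binding five Gal4 sites before minimal TATA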); settings: HeLa Gal4-ERK5 transactivation, 18 h, at 5 µM, stronger effect = higher value
Sequence of Mitogen-activated protein kinase 7 (Homo sapiens) (Q13164 whole entry, looked up, the tested form may be a part): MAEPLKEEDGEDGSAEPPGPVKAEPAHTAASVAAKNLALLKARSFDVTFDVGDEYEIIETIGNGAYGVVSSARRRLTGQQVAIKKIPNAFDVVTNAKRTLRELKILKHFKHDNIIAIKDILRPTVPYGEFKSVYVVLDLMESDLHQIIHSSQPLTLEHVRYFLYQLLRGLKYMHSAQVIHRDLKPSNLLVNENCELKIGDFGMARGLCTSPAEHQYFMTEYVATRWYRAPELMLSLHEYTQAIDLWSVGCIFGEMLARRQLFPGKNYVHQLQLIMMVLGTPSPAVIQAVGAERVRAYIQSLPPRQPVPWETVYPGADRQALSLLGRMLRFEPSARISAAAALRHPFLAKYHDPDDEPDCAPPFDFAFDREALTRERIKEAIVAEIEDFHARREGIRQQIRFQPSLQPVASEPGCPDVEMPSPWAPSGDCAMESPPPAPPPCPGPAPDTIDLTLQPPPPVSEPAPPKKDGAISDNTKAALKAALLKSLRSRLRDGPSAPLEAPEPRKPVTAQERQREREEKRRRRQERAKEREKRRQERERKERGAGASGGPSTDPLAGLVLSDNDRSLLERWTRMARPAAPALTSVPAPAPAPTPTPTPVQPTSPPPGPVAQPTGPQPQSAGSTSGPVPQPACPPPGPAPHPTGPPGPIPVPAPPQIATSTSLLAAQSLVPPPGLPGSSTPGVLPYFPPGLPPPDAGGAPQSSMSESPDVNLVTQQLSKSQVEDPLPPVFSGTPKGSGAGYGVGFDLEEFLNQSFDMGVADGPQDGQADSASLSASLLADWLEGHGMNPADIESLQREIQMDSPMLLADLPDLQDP

[7] = stronger effect = lower value, cell number ratio, induced over uninduced
[8] = measured here: relative caspase fold change +Dox/-Dox
[9] = measured here: total cells with miR-34 induction, stronger effect = lower value
[10] = measured here: total cells without miR-34 induction
[11] = MELAS cybrid survival, CellTiter-Glo 48 h, stronger effect = higher value
[12] = Rieske KO mouse fibroblast survival, CellTiter-Glo 72 h

| SMILES | fold change [1, 7] | fold change [1, 8] | cell count [1, 9] | cell count [1, 10] | outcome [2] | z-score [3] | z-score [4, 11] | z-score [4, 12] | remaining NAD [5] | luciferase signal [6] |
| --- | --- | --- | --- | --- | --- | --- | --- | --- | --- | --- |
| CN(C)CC[C@@H](c1ccc(Br)cc1)c1ccccn1 | 0.946 (inactive) | 1.72 | 9070 | 9580 | inactive | -0.265 (inactive) | – | – | – | – |
| Cc1cc(C)nc(NS(=O)(=O)c2ccc(N)cc2)n1 | 0.847 (inactive) and 0.927 (inactive) and 0.901 (inactive) | 1.07 and 0.872 and 2.46 | 9060 and 8070 and 10900 | 10700 and 8710 and 12100 | – | – | -0.0833 (inactive) and 0.863 (inactive) | -0.156 and 0.665 | 10 nM (inactive) | 36 AU (inactive) |
| Nc1nccs1 | 0.923 (inactive) | 0.616 | 7980 | 8650 | – | – | -0.119 (inactive) | -0.205 | 10 nM (inactive) | 40 AU (inactive) |
| CCCCCCCC/C=C\CCCCCCCC(=O)NCc1ccc(O)c(OC)c1 | 1.07 (inactive) and 0.928 (inactive) and 0.945 (inactive) | 0.981 and 1.03 and 0.614 | 10500 and 5740 and 9140 | 9800 and 6180 and 9670 | inactive | -1.29 (inactive) and -1.24 (inactive) | – | – | – | – |
| O=C(O)CCCC[C@@H]1SC[C@@H]2NC(=O)N[C@@H]21 | 0.845 (inactive) | 1.66 | 8760 | 10400 | – | – | -0.325 (inactive) | -0.214 | 10 nM (inactive) | 256 AU (inactive) |
| CCN(CC)CCNC(=O)c1ccc(NC(C)=O)cc1 | 1.04 (inactive) and 0.905 (inactive) | 1.99 and 4.44 | 10300 and 12600 | 9910 and 14000 | inactive | 0.34 (inactive) | – | – | 10 nM (inactive) | 32 AU (inactive) |
| CC[C@]12CCCN3CCc4c(n(c5ccccc45)C(=O)C1)[C@@H]32 | 0.89 (inactive) | 1.52 | 3350 | 3760 | – | – | 1.02 (inactive) | 0.169 | – | – |
| C[n+]1cc2c3c(ccc2c2ccc4cc5c(cc4c21)OCO5)OCO3 | 0.823 (inactive) and 1.84 (inactive) and 1.11 (inactive) | 0.926 and 0.714 and 1.64 | 552 and 933 and 1830 | 672 and 507 and 1640 | inactive | -1.38 (inactive) | – | – | 10 nM (inactive) | 84 AU (inactive) |
| C[C@](N)(Cc1ccc(O)cc1)C(=O)O | 1.06 (inactive) | 0.881 | 10300 | 9680 | inactive | 0.71 (inactive) | – | – | – | 60 AU (inactive) |
| NC(Cc1ccc(Cl)cc1)C(=O)O (stereo unspecified) | 0.993 (inactive) | 1.95 | 10900 | 10900 | inactive | 0.25 (inactive) | – | – | 10 nM (inactive) | – |
| CC(C)NNC(=O)c1ccncc1 | 1.01 (inactive) and 0.987 (inactive) and 0.902 (inactive) | 0.707 and 0.895 and 1.13 | 10400 and 9260 and 10200 | 10300 and 9380 and 11300 | inactive | 0.54 (inactive) and 0.67 (inactive) | -0.146 (inactive) and 0.243 (inactive) | -0.0689 and -0.0455 | 10 nM (inactive) | 60 AU (inactive) |
| CCCCC1(COC(=O)CCC(=O)O)C(=O)N(c2ccccc2)N(c2ccccc2)C1=O | 0.884 (inactive) | 1.12 | 8700 | 9850 | – | – | 0.542 (inactive) | 0.234 | 10 nM (inactive) | – |
| Cc1c(O)cccc1C(=O)N[C@@H](CSc1ccccc1)[C@H](O)CN1C[C@H]2CCCC[C@H]2C[C@H]1C(=O)NC(C)(C)C | 0.973 (inactive) and 1.07 (inactive) | 1.56 and 1.1 | 1740 and 4590 | 1780 and 4280 | inactive | -1.03 (inactive) and -1.48 (inactive) | -0.847 (inactive) and 0.17 | 0.453 and 2.01 | – | – |
| CC(C(=O)O)c1ccc(CC2CCCC2=O)cc1 (stereo unspecified) | 1.07 (inactive) and 1 (inactive) | 0.862 and 2.11 | 11000 and 10200 | 10200 | inactive | 0.695 (inactive) and 0.805 (inactive) | – | – | 10 nM (inactive) | – |
| CC[N+](C)(C)Cc1ccccc1Br | 0.896 (inactive) | 1.09 | 8620 | 9630 | – | – | 0.582 (inactive) | 0.0274 | – | – |
| C[C@H](NC(CCc1ccccc1)C(=O)O)C(=O)N1CCC[C@H]1C(=O)O (stereo partly specified) | 0.987 (inactive) and 0.909 (inactive) | 0.994 and 1.8 | 9660 and 10200 | 9790 and 11200 | inactive | 0.7 (inactive) and 0.605 (inactive) | -0.542 (inactive) | -1.35 | 10 nM (inactive) | – |
| NC/C=C/C(=O)O | 1.01 (inactive) | 1.35 | 10300 | 10200 | inactive | 0.575 (inactive) | – | – | – | 96 AU (inactive) |
